Test results as given in PubChem BioAssay AID1159580 (chemical genetic matrix, 2015).
In all, about 5,500 compounds went through this assay and about 2,000 (36%) were called active. Inconclusive results (about 18%) are left out. Some of the results follow. A number with no mark means an inactive call. No stated cut-off is given here; in the data, active means normalized growth mostly below about 0.91 (no sharp cut-off); inconclusive means no clear call, values can overlap the other calls; inactive means mostly above about 0.92.

Test: chemical genetic growth profiling, strain panel (AID 1159580);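 further: tested at 20 µM; growth read once vehicle control cultures reached saturation at 30 °C; 1 = growth at the plate median or of vehicle wells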
Conditions: growth OD

SMILES: COc1ccc2c(c1C(C)C)CCC1C(C)(C)C(=O)CCC21C (stereo unspecified)
- normalized growth (S. cerevisiae deletion strains, locus YAL013W, strain DEP1, stronger effect = lower value): 1
- normalized growth (S. cerevisiae deletion strains, locus YBR021W, strain FUR4, stronger effect = lower value): 1
- normalized growth (S. cerevisiae deletion strains, locus YBR229C, strain ROT2, stronger effect = lower value): 0.988
- normalized growth (S. cerevisiae deletion strains, locus YCL029C, strain bik1, stronger effect = lower value): 0.955
- normalized growth (S. cerevisiae deletion strains, locus YDL035C, strain GPR1, stronger effect = lower value): 0.972
- normalized growth (S. cerevisiae deletion strains, locus YDL074C, strain BRE1, stronger effect = lower value): 0.969
- normalized growth (S. cerevisiae deletion strains, locus YDL101C, strain DUN1, stronger effect = lower value): 0.996
- normalized growth (S. cerevisiae deletion strains, locus YDL134C, strain PPH21, stronger effect = lower value): 0.976
- normalized growth (S. cerevisiae deletion strains, locus YDL185W, strain tfp1, stronger effect = lower value): 0.982
- normalized growth (S. cerevisiae deletion strains, locus YDL192W, strain arf1, stronger effect = lower value): 0.974
- normalized growth (S. cerevisiae deletion strains, locus YDR101C, strain arx1, stronger effect = lower value): 0.981
- normalized growth (S. cerevisiae deletion strains, locus YDR150W, strain NUM1, stronger effect = lower value): 0.96
- normalized growth (S. cerevisiae deletion strains, locus YDR162C, strain NBP2, stronger effect = lower value): 0.983
- normalized growth (S. cerevisiae deletion strains, locus YDR318W, strain mcm21, stronger effect = lower value): 0.968
- normalized growth (S. cerevisiae deletion strains, locus YDR388W, stronger effect = lower value): 0.977
- normalized growth (S. cerevisiae deletion strains, locus YDR502C, strain sam2, stronger effect = lower value): 0.982
- normalized growth (S. cerevisiae deletion strains, locus YEL061C, strain CIN8, stronger effect = lower value): 0.988
- normalized growth (S. cerevisiae deletion strains, locus YER110C, stronger effect = lower value): 0.982
- normalized growth (S. cerevisiae deletion strains, locus YER155C, strain BEM2, stronger effect = lower value): 0.991
- normalized growth (S. cerevisiae deletion strains, locus YER167W, strain BCK2, stronger effect = lower value): 0.95
- normalized growth (S. cerevisiae deletion strains, locus YGL078C, strain dbp3, stronger effect = lower value): 0.977
- normalized growth (S. cerevisiae deletion strains, locus YGL086W, strain mad1, stronger effect = lower value): 0.961
- normalized growth (S. cerevisiae deletion strains, locus YGL248W, strain PDE1, stronger effect = lower value): 0.976
- normalized growth (S. cerevisiae deletion strains, locus YGR078C, strain PAC10, stronger effect = lower value): 1
- normalized growth (S. cerevisiae deletion strains, locus YGR135W, strain pre9, stronger effect = lower value): 0.984
- normalized growth (S. cerevisiae deletion strains, locus YGR229C, strain SMI1, stronger effect = lower value): 0.974
- normalized growth (S. cerevisiae deletion strains, locus YGR252W, strain gcn5, stronger effect = lower value): 0.98
- normalized growth (S. cerevisiae deletion strains, locus YHR030C, strain SLT2, stronger effect = lower value): 0.979
- normalized growth (S. cerevisiae deletion strains, locus YHR079C, strain IRE1 (second series), stronger effect = lower value): 0.96
- normalized growth (S. cerevisiae deletion strains, locus YHR094C, strain hxt1, stronger effect = lower value): 0.974
- normalized growth (S. cerevisiae deletion strains, locus YHR129C, strain ARP1, stronger effect = lower value): 0.983
- normalized growth (S. cerevisiae deletion strains, locus YHR200W, strain rpn10, stronger effect = lower value): 0.955
- normalized growth (S. cerevisiae deletion strains, locus YIL066C, strain RNR3, stronger effect = lower value): 0.979
- normalized growth (S. cerevisiae deletion strains, locus YIL073C, strain SPO22, stronger effect = lower value): 0.921
- normalized growth (S. cerevisiae deletion strains, locus YIL125W, strain kgd1, stronger effect = lower value): 0.971
- normalized growth (S. cerevisiae deletion strains, locus YIR030C, strain dcg1, stronger effect = lower value): 0.97
- normalized growth (S. cerevisiae deletion strains, locus YJL095W, strain BCK1, stronger effect = lower value): 0.954
- normalized growth (S. cerevisiae deletion strains, locus YJL134W, strain LCB3, stronger effect = lower value): 0.983
- normalized growth (S. cerevisiae deletion strains, locus YJL168C, strain set2, stronger effect = lower value): 0.984
- normalized growth (S. cerevisiae deletion strains, locus YJL187C, strain SWE1 (second series), stronger effect = lower value): 0.986
- normalized growth (S. cerevisiae deletion strains, locus YJR043C, strain POL32, stronger effect = lower value): 0.962
- normalized growth (S. cerevisiae deletion strains, locus YJR075W, strain HOC1, stronger effect = lower value): 1
- normalized growth (S. cerevisiae deletion strains, locus YKL009W, strain mrt4, stronger effect = lower value): 0.966
- normalized growth (S. cerevisiae deletion strains, locus YKL068W, stronger effect = lower value): 0.976
- normalized growth (S. cerevisiae deletion strains, locus YKL085W, strain MDH1 (second series), stronger effect = lower value): 0.967
- normalized growth (S. cerevisiae deletion strains, locus YKL085W, strain MDH1, stronger effect = lower value): 0.967
- normalized growth (S. cerevisiae deletion strains, locus YKL190W, strain CNB1, stronger effect = lower value): 0.988
- normalized growth (S. cerevisiae deletion strains, locus YKR001C, strain vps1, stronger effect = lower value): 0.979
- normalized growth (S. cerevisiae deletion strains, locus YLR039C, strain RIC1, stronger effect = lower value): 0.995
- normalized growth (S. cerevisiae deletion strains, locus YLR058C, strain SHM2, stronger effect = lower value): 0.981
- normalized growth (S. cerevisiae deletion strains, locus YLR102C, strain apc9, stronger effect = lower value): 0.978
- normalized growth (S. cerevisiae deletion strains, locus YLR262C, strain YPT6, stronger effect = lower value): 0.994
- normalized growth (S. cerevisiae deletion strains, locus YLR268W, strain sec22, stronger effect = lower value): 0.995
- normalized growth (S. cerevisiae deletion strains, locus YLR330W, strain CHS5, stronger effect = lower value): 0.985
- normalized growth (S. cerevisiae deletion strains, locus YLR342W, strain FKS1 (second series), stronger effect = lower value): 0.973
- normalized growth (S. cerevisiae deletion strains, locus YLR371W, strain rom2, stronger effect = lower value): 0.979
- normalized growth (S. cerevisiae deletion strains, locus YLR418C, strain cdc73, stronger effect = lower value): 0.946
- normalized growth (S. cerevisiae deletion strains, locus YML016C, strain PPZ1, stronger effect = lower value): 0.978
- normalized growth (S. cerevisiae deletion strains, locus YML032C, strain rad52, stronger effect = lower value): 0.964
- normalized growth (S. cerevisiae deletion strains, locus YML124C, strain tub3, stronger effect = lower value): 0.961
- normalized growth (S. cerevisiae deletion strains, locus YMR078C, strain ctf18, stronger effect = lower value): 0.96
- normalized growth (S. cerevisiae deletion strains, locus YMR223W, strain ubp8, stronger effect = lower value): 0.959
- normalized growth (S. cerevisiae deletion strains, locus YMR263W, strain SAP30, stronger effect = lower value): 1.01
- normalized growth (S. cerevisiae deletion strains, locus YMR307W, strain GAS1, stronger effect = lower value): 0.84
- normalized growth (S. cerevisiae deletion strains, locus YNL067W, strain RPL9B, stronger effect = lower value): 1.01
- normalized growth (S. cerevisiae deletion strains, locus YNL128W, strain TEP1, stronger effect = lower value): 1.01
- normalized growth (S. cerevisiae deletion strains, locus YNL153C, strain GIM3, stronger effect = lower value): 1
- normalized growth (S. cerevisiae deletion strains, locus YNL233W, strain BNI4, stronger effect = lower value): 0.98
- normalized growth (S. cerevisiae deletion strains, locus YNL250W, strain rad50, stronger effect = lower value): 0.972
- normalized growth (S. cerevisiae deletion strains, locus YNL271C, strain bni1, stronger effect = lower value): 0.977
- normalized growth (S. cerevisiae deletion strains, locus YNL298W, strain CLA4, stronger effect = lower value): 0.982
- normalized growth (S. cerevisiae deletion strains, locus YNL307C, strain MCK1, stronger effect = lower value): 0.854 (active)
- normalized growth (S. cerevisiae deletion strains, locus YNL322C, strain KRE1, stronger effect = lower value): 0.992
- normalized growth (S. cerevisiae deletion strains, locus YNR052C, strain pop2, stronger effect = lower value): 0.991
- normalized growth (S. cerevisiae deletion strains, locus YOL006C, strain TOP1, stronger effect = lower value): 0.896
- normalized growth (S. cerevisiae deletion strains, locus YOL012C, strain htz1): 1.19
- normalized growth (S. cerevisiae deletion strains, locus YOL147C, strain pex11, stronger effect = lower value): 0.975
- normalized growth (S. cerevisiae deletion strains, locus YOR061W, strain CKA2, stronger effect = lower value): 0.977
- normalized growth (S. cerevisiae deletion strains, locus YOR069W, strain VPS5, stronger effect = lower value): 0.983
- normalized growth (S. cerevisiae deletion strains, locus YOR136W, strain idh2, stronger effect = lower value): 0.981
- normalized growth (S. cerevisiae deletion strains, locus YOR144C, strain elg1, stronger effect = lower value): 0.978
- normalized growth (S. cerevisiae deletion strains, locus YOR184W, strain ser1, stronger effect = lower value): 0.899
- normalized growth (S. cerevisiae deletion strains, locus YOR316C, strain cot1, stronger effect = lower value): 0.967
- normalized growth (S. cerevisiae deletion strains, locus YPL055C, strain LGE1, stronger effect = lower value): 1.01
- normalized growth (S. cerevisiae deletion strains, locus YPL241C, strain CIN2, stronger effect = lower value): 0.984
- normalized growth (S. cerevisiae deletion strains, locus YPR119W, strain clb2, stronger effect = lower value): 0.971
- normalized growth (S. cerevisiae deletion strains, locus YPR141C, strain kar3, stronger effect = lower value): 0.97
- normalized growth (S. cerevisiae deletion strains, locus YPR163C, strain tif3, stronger effect = lower value): 0.984
- normalized growth (S. cerevisiae deletion strains, locus YPR167C, strain met16, stronger effect = lower value): 0.97
- normalized growth (S. cerevisiae deletion strains, strain wtn01, stronger effect = lower value): 0.975
- normalized growth (S. cerevisiae strains, strain wild type, stronger effect = lower value): 0.998
